In the library only some 19% were active in any assay of this set; here they are far more common.
HT1080 IDH1KD tx = kills HT-1080 cells with IDH1 knockdown; HT-1080 IDH1 knockdown viability, ATP luminescence, 48 h; Potency, µM (series often up to 46.1 µM), most hits filed as cytotoxic; AID 686971; actives 2% (n = 360,000)
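HT-1080-IDH1KD cells (IDH1 knocked down), 750/well in RPMI with 5% FBS, treated with compound 48 h at 37 degrees C. Viability by CellTiter-Glo luminescence, normalised to DMSO and no-cell wells; concentration-response curves classed.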
TDP1 cell CPT = DT40-hTDP1 cell growth loss with CPT | chicken DT40 Tdp1-/-;hTDP1 cells + 20 nM CPT, ATP luminescence, 48 h | Potency, µM (highest dose often 46.2 µM), usual class: inhibitors | actives 12% (n = 420,000); also: nearly all actives have a fitted effect of over 55% in size
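Chicken DT40 Tdp1-/- cells complemented with human TDP1, 400 cells/well, exposed to compounds plus 20 nM camptothecin for at least 48 h at 37 C; viability read as ATP content by CellTiter-Glo luminescence.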
HT1080-NT tox = kills 2HG-producing HT-1080-NT fibrosarcoma cells; actives 1.6% (n = 360,000); AID 686970; Potency, µM (top dose mostly 46.1 µM), hits mostly cytotoxic; HT-1080-NT fibrosarcoma viability, CellTiter-Glo ATP luminescence, 48 h;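 also: NT is the 2HG producing partner of a matched IDH1 knockdown line; nearly all actives have a fitted effect of over 55% in size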
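Fibrosarcoma NT cells, 750 per well in 5% FBS RPMI, were exposed to compound for 48 hours. Viability: CellTiter-Glo luminescence.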
DT40 TDP1 no CPT = qHTS for Inhibitors of human tyrosyl-DNA phosphodiesterase 1 (TDP1): qHTS in cells in absence of CPT. DT40 Tdp1-/- hTDP1 cells, no CPT, ATP luminescence, 48 h. Potency, µM (top dose mostly 46.2 µM), most hits filed as inhibitors. actives 15% (n = 420,000). AID 686978, 2013; also: nearly all actives have a fitted effect of over 55% in size
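Compound effects on proliferation are scored in DT40 Tdp1-/-;hTDP1 cells in the absence of CPT. ATP levels (CellTiter-Glo luminescence) are recorded after a ≥48 hr, 37 °C incubation.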
IL1B secr inh = inflammasome signaling inhibition, IL-1 beta readout; THP-1 LPS/ATP IL-1B secretion, AlphaLISA, 16 h; stronger effect = lower value; activity change, % at 57.5 µM; actives 4.7% (n = 360,000); in the data active = activity change below about -50%; inconclusive = mostly about -30% to -49%
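THP-1 cells pretreated 1 hr with compounds (up to 57.5 uM final), then stimulated with LPS (250 ng/mL final) plus ATP (1.25 mM final); secreted IL-1B measured by AlphaLISA after 16 hr, decreased signal indicating inhibition.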
Each line names hits and unclear results; the compound was inactive in the other large screens. Unless noted, calls follow the shape of the dose curve; as a rule, active = well fitted curve in the direction sought with a large enough effect; inconclusive = small, poorly fitted or top-dose-only effect, or another doubt; inactive = no such curve, though single readings can be large; an effect the other way counts as inactive or inconclusive.

CCc1cccc(NC(=O)COC(=O)/C=C/c2cccs2)c1	none
CC1CC(C)CN(CCCNC(=O)Cc2c(C(=O)O)n(C)c3ccccc23)C1 (stereo unspecified)	none
CC1CCCCN1C(=O)c1ccc(C(=O)N2CCCCC2C)cc1 (stereo unspecified)	none
N#Cc1ccccc1S(=O)(=O)N1CCN(CC(O)CN2CCOCC2)CC1 (stereo unspecified)	none
CCCOc1c(Cl)cc(C(=O)Nc2ccc3c(c2)OCO3)cc1OCC	HT1080 IDH1KD tx 10µM, TDP1 cell CPT inconclusive, HT1080-NT tox inconclusive, DT40 TDP1 no CPT inconclusive, IL1B secr inh -56
CN(C)CCCNS(=O)(=O)c1ccc(Oc2ncc(C(F)(F)F)cc2Cl)cc1	HT1080 IDH1KD tx inconclusive, TDP1 cell CPT inconclusive, HT1080-NT tox inconclusive, DT40 TDP1 no CPT inconclusive
CCCC(NC(=O)CCc1c(C)c2cc3c4c(oc3c(C)c2oc1=O)CCCC4)C(=O)O (stereo unspecified)	TDP1 cell CPT 11.6µM
O=C(c1ccc2c(c1)N(Cc1ccc(F)cc1)C(=O)c1ccccc1S2(=O)=O)N1CCC(Cc2ccccc2)CC1	TDP1 cell CPT 5.8µM, DT40 TDP1 no CPT 5.17µM (no result: HT1080 IDH1KD tx, HT1080-NT tox, IL1B secr inh)
COc1ccccc1CCNCc1cc2cccc(C)c2nc1-c1cccs1	none (no result: HT1080 IDH1KD tx, HT1080-NT tox, IL1B secr inh)
COc1cccc(N2CCN(C(=O)C3CCCN(S(=O)(=O)c4cccc5nsnc45)C3)CC2)c1 (stereo unspecified)	TDP1 cell CPT 9.2µM, DT40 TDP1 no CPT 9.2µM (no result: HT1080 IDH1KD tx, HT1080-NT tox, IL1B secr inh)
Cc1ccc(NC(=O)COc2cccc(-n3cnnn3)c2)cc1S(=O)(=O)N1CCOCC1	TDP1 cell CPT inconclusive, DT40 TDP1 no CPT 23µM
COc1cc(C(O)c2nc(-c3cc4ccccc4o3)cs2)ccc1F (stereo unspecified)	HT1080 IDH1KD tx inconclusive, TDP1 cell CPT 21µM, HT1080-NT tox inconclusive, DT40 TDP1 no CPT 23µM
CC(=O)NC12CC3CC(C1)CC(C(=O)OCC(=O)c1ccc4c(c1)OCCO4)(C3)C2	TDP1 cell CPT inconclusive, DT40 TDP1 no CPT inconclusive
COc1ccc(C(=O)NCc2nnc(SCC(=O)Nc3nc4ccc(C)cc4s3)o2)cc1OC	TDP1 cell CPT 4.11µM, DT40 TDP1 no CPT 2.31µM
CCCCNC(=O)Oc1cccc(N2CCCC2=O)c1	none
O=C(COC(=O)Cc1ccsc1)Nc1ccc(Cl)cn1	none
Cc1ccc(-c2cc(C(F)F)n3ncc(C(=O)N4CCN5CCCC5C4)c3n2)cc1 (stereo unspecified)	TDP1 cell CPT 15µM, DT40 TDP1 no CPT inconclusive, IL1B secr inh inconclusive
CCCC(=O)N(CC(=O)Nc1sc(C)c(C)c1C(N)=O)Cc1ccccc1	TDP1 cell CPT 11.6µM, DT40 TDP1 no CPT 6.51µM
COc1cc(Cl)ccc1OC1(C)CCN(Cc2cccc(OC)c2OC)C1 (stereo unspecified)	HT1080 IDH1KD tx inconclusive, TDP1 cell CPT 13µM, HT1080-NT tox inconclusive, DT40 TDP1 no CPT 16µM
Cc1ccc(S(=O)(=O)NCCc2cccs2)cc1	none
CN(C)C(=O)c1cccc(-c2cnc3cccnn23)c1	TDP1 cell CPT inconclusive, HT1080-NT tox inconclusive, DT40 TDP1 no CPT inconclusive
COC(=O)[C@@H]1C[C@H](NC(=O)c2cc(C(F)(F)F)ccc2Cl)CN1Cc1cccc(O)c1	none (no result: HT1080 IDH1KD tx, HT1080-NT tox, IL1B secr inh)
COc1cc(O)c(C(=O)c2ccccc2)cc1S(=O)(=O)O	none (no result: HT1080 IDH1KD tx, HT1080-NT tox, IL1B secr inh)
CC1C(=O)Nc2ccc(S(=O)(=O)NCCc3ccc(Cl)cc3)cc2NC1=O (stereo unspecified)	TDP1 cell CPT inconclusive, DT40 TDP1 no CPT inconclusive
O=S(=O)(c1ccc(-c2cnc(C3CC3)o2)cc1)N1CCN(c2cccc(Cl)c2)CC1	TDP1 cell CPT 4.1µM, DT40 TDP1 no CPT 3.3µM (no result: HT1080 IDH1KD tx, HT1080-NT tox, IL1B secr inh)
Cc1cc(NCC(=O)Nc2ccc(C)c(S(=O)(=O)N3CCOCC3)c2)ccc1Br	TDP1 cell CPT inconclusive, DT40 TDP1 no CPT 18µM
COCCN(CC1CCCN(C2Cc3ccccc3C2)C1)C(=O)CCC(N)=O (stereo unspecified)	DT40 TDP1 no CPT inconclusive, IL1B secr inh -52
COc1ccc(S(=O)(=O)NC(=O)C2(C)CCN2C(=O)CCC2CCCC2)cc1OC (stereo unspecified)	HT1080 IDH1KD tx inconclusive, TDP1 cell CPT inconclusive
Cc1cc(NC(=O)CSc2nc3ccc(Cl)cc3[nH]2)no1	none
O=C(C1CCN(C2CC(=O)N(c3ccc(F)cc3)C2=O)CC1)N1CCOCC1 (stereo unspecified)	TDP1 cell CPT inconclusive
CCOc1ccc(OCC(=O)OCC(=O)NNC(=O)c2ccc([N+](=O)[O-])cc2)cc1	none
COC(=O)c1ccc(COc2ccc(CNCc3ccc(Cl)cc3)cc2)cc1	none
COc1ccc(CC(=O)NNC(=O)COc2ccc(Cl)cc2C)cc1S(=O)(=O)N1CCOCC1	TDP1 cell CPT inconclusive, DT40 TDP1 no CPT inconclusive
O=c1oc2c3c4c(cc2c(C(F)(F)F)c1CCN1CCOCC1)CCCN4CCC3	TDP1 cell CPT 16µM, DT40 TDP1 no CPT 16µM
CCN(CC)c1nc(-c2ccccc2)nc2c1sc(=S)n2CC	none
O=C(Cc1ccc(Cl)cc1)Nc1cc(S(=O)(=O)N2CCOCC2)ccc1N1CCCC1	DT40 TDP1 no CPT inconclusive
Cc1ccccc1S(=O)(=O)NCC1CCCO1 (stereo unspecified)	none
Cc1ccccc1N(C(=O)Cn1nnc(-c2ccc(F)cc2)n1)C(C(=O)NC(C)(C)C)c1ccncc1 (stereo unspecified)	IL1B secr inh -57
COc1ccc(C(=O)C2CCCN(Cc3cccn3-c3ccccn3)C2)c(OC)c1 (stereo unspecified)	HT1080 IDH1KD tx 14.6µM, TDP1 cell CPT 8.2µM, HT1080-NT tox 6.51µM, DT40 TDP1 no CPT 6.51µM, IL1B secr inh -92.8
O=C(CCCN1C(=O)/C(=C\c2cccs2)SC1=S)Nc1ccccc1O	TDP1 cell CPT inconclusive, DT40 TDP1 no CPT inconclusive
Cc1ccn2c(NC3CCCCC3)c(-c3ccc(C)o3)nc2c1	TDP1 cell CPT 15.8µM, HT1080-NT tox inconclusive, DT40 TDP1 no CPT 11.2µM (no result: IL1B secr inh)
COc1ccc(CCC(C)N2CCC(CO)(Cc3ccccc3)CC2)cc1 (stereo unspecified)	TDP1 cell CPT inconclusive, DT40 TDP1 no CPT inconclusive, IL1B secr inh -57
COc1cc(OC)c(NC(=O)C(C)n2nc(-c3ccc(C)c(C)c3)ccc2=O)cc1Cl (stereo unspecified)	TDP1 cell CPT 14.6µM, DT40 TDP1 no CPT 13µM (no result: HT1080 IDH1KD tx, HT1080-NT tox, IL1B secr inh)
COC(=O)C1=C(C(=O)OC)[C@@H]2N(C)c3ccccc3[C@@]23C[C@@H](C(=O)OC)N(C(=O)c2ccc(Br)cc2)C3=N1	HT1080 IDH1KD tx inconclusive, TDP1 cell CPT inconclusive, HT1080-NT tox inconclusive, DT40 TDP1 no CPT inconclusive
CCOc1ccccc1NC(=O)CSc1nc2cc(O)ccc2c(=O)n1-c1ccc(OC)c(OC)c1	HT1080 IDH1KD tx inconclusive, TDP1 cell CPT 18µM, HT1080-NT tox inconclusive, DT40 TDP1 no CPT inconclusive
NC(=O)CC[C@H](NC(=O)c1ccc(F)cc1)C(=O)N1CCN(Cc2ccc3c(c2)OCO3)CC1	none
CC(C)(C)Cc1c(-c2ccco2)nc2ccc(Cl)cn12	TDP1 cell CPT 26µM
